This is one part of a sample in which hits are shown more often than they occur.
Tg IFNy HTS: T. gondii growth inhibition under IFN-gamma. actives 3.8% (n = 69,000). activity change, negative = inhibition, % (no concentration beside the values). AID 1259416. Toxoplasma gondii growth in IFN-gamma-treated host cells; active compounds read low; in the data active = activity change below about -70%, passing the limit was not always enough;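 note: host cells are HeLa cells infected with Toxoplasma gondii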
Numbers stand for hits; - = inactive; ! = not confirmed by another sample.

SMILES | Tg IFNy HTS
C(=C\c1cccc(N2CCNCC2)c1)/c1ccccc1 | -
CCn1c(=O)c(C(=O)Nc2ccccc2Cl)c(O)c2ccccc21 | -
C=CCO[C@@H]1CC[C@@H]2[C@H]1OCCN2C(=O)CC1C=CCC1 (some centres undefined) | -
CC(C)c1ccc(C(=O)c2cccs2)c(SCCCCCCCCN(C)C)n1 | -
Cc1ccc2c(c1)CCCN2CCn1c(=O)[nH]c2ccc(C)cc2c1=O | -82.3
Cc1nc(-c2ccc(Cl)cc2)sc1CCNC(=O)c1ccccc1 | -
O=C(O)CSC1=NC2CCCCC2N1 (centres undefined) | -
COc1ccccc1NC(=O)CN1CCC2(CC1)N=C(c1cccc(C)c1)C(=O)N2 | -
O=C(NNc1nc2cc(F)ccc2n2cccc12)c1cnccn1 | -81
CC(C)CN1Cc2c(C(=O)NCc3cccnc3)ncn2-c2ccccc2S1(=O)=O | -
COc1ccc(Cl)cc1NC(=O)Cn1ncc2c(N3CCN(c4ccccc4)CC3)ncnc21 | -82
O=C(Cc1ccc(F)cc1)N1CCC2(CC1)Nc1ccc(Cl)cc1-n1cccc12 | -
Cc1cccc(Nc2nc(C(=O)NCc3ccc(N(C)C)cc3)nc3ccccc23)c1 | -78
Cc1cc2oc(=O)cc(C)c2cc1NC(=O)[C@@H]1CCC(=O)N1 | -
Cc1ccc(CC2(O)CC(C)N(C)CC2C)cc1 (centres undefined) | -
Cc1c(N(C)C)c(=O)n(-c2ccccc2)n1C | -
Cc1cc(C)c2c(N3CCCC3)nc(C(=O)N3CCC(N4CCCCC4)CC3)nc2n1 | -
CCN1C[C@]23CN(C(=O)c4ccn[nH]4)C[C@@H](C[C@H]2S1(=O)=O)O3 | -
CC(C)c1ccc(N(CCc2ccccn2)S(=O)(=O)c2ccc(Cl)cc2)cc1 | -
CCOc1ncnc2c1CCN(C(=O)c1cscn1)CC2 | -
COc1ccc(CN2C[C@@H]3C[C@H](C(=O)Nc4ccccc4)[C@@H](C2)O3)cc1 | -
COc1ccc(Cl)cc1NC(=O)Nc1ccc(-c2nc(-c3ccccc3)co2)cc1 | -
CC(C)n1cnc2c(NCC3CC3)nc(C3CCN(C(=O)c4ccccc4)CC3)cc21 | -82
FC(F)(F)c1cccc(OCc2ccc(-c3ncns3)cc2)c1 | -
CC(c1ccon1)N(C)CC(=O)Nc1nc2ccccc2[nH]1 (centres undefined) | -
SMILES | Tg IFNy HTS
Cc1cccc(NC(=O)N2Cc3ccccc3C3(CCN(S(=O)(=O)N(C)C)CC3)C2)c1 | -
CO[C@@H]1CN(C)C(=O)c2cc(NC(=O)c3nc4ccccc4s3)ccc2OC[C@@H](C)NC[C@@H]1C | -
CCCn1cc(NC(=O)c2cccc(CN3CC[C@H](O)C3)c2)nn1 | -
O=C1NC2(C=Cc3c(ccc4ccccc34)O2)Oc2ccccc21 (centres undefined) | -107
Fc1ccc(/C=C/CN2CCC(OCc3cccnc3)CC2)cc1 | -
CN(C)CCN1C[C@@H]2CN(C(=O)c3cnc[nH]3)C[C@H]2C1=O | -
COc1ccccc1N1CCN(C(=O)c2cccs2)CC1 | -
COc1cccc(CCNC(=O)C2c3c(ncn3C(C)C)CCN2S(C)(=O)=O)c1 (centres undefined) | -
Cc1ccc(C(C)NC(=O)Cn2ncc3c(N4CCOCC4)ncnc32)cc1 (centres undefined) | -
COc1ccc(S(=O)(=O)N(C)C[C@@H]2OCCCC[C@H](C)Oc3ccc(NC(=O)Cc4ccccc4)cc3C(=O)N([C@@H](C)CO)C[C@H]2C)cc1 | -125
Cc1cc(C)c2c(n1)sc1c(=O)oc(C)nc12 | -
Cc1cccc(C)c1NC(=O)CN1CCC(Nc2nc3c(c(=O)[nH]2)CCCC3)CC1 | -
Cc1ccc(NC(=O)N2CCC(c3nc(C(=O)N4CCCC4)c(C)o3)CC2)c(Cl)c1 | -
COCC(=O)N1CCCn2c(nc(CNc3ccccn3)cc2=O)C1 | -
Cc1ccc(C)c(N2CCN(C(=O)CC3Nc4c5ccccc5nc(=S)n4C3=O)CC2)c1 (centres undefined) | -
C(=C\c1cccc(N2CCNCC2)n1)/c1ccccc1 | -78
O=C(NCc1ccc(F)cc1)[C@H]1C=CCN1C(=O)Nc1ccc(F)cc1 | -
FC(F)(F)c1sc(-c2nnc(-c3ccc(Cl)cc3Cl)o2)cc1-c1ccccc1 | -
O=C(Nc1cccc2ccccc12)NC1CCCCC1 | -93.1
C[C@@H]1CCCCO[C@H](CN(C)S(=O)(=O)c2ccccc2)[C@@H](C)CN([C@H](C)CO)C(=O)c2cc(NC(=O)Nc3ccc4c(c3)OCO4)ccc2O1 | -
CCc1cccc2c(=O)c(C(=O)N3CCCCC3)c[nH]c12 | -
COc1ccc(CCC(=O)N2CCC3(CC2)Nc2ccccc2-n2cccc23)cc1 | -115.0
CN(CCNC(=O)Cn1c(=O)oc2ccc(Cl)cc21)c1ccccc1 | -
Cc1ccccc1NC(=O)Cn1ncc2c(N3CCN(c4ccccc4)CC3)ncnc21 | -
C[C@@H]1CCCCO[C@@H](CN(C)S(=O)(=O)c2ccc(Cl)cc2)[C@H](C)CN([C@@H](C)CO)C(=O)c2cc(NC(=O)Nc3ccc(C(F)(F)F)cc3)ccc2O1 | -
SMILES | Tg IFNy HTS
Cc1cn(CC(=O)N2CCC3(CCCN(C)CC3)CC2)c(=O)[nH]c1=O | -
Cc1ccc2nc(-c3ccc(-c4ccccc4)s3)cn2c1 | -
CC(C)NC(=O)N1CC[C@H]2[C@@H]1c1cc(C#Cc3ccccc3)ccc1N(C)[C@H]2CO | -
CCc1ccc(Nc2nc(C(=O)NCc3ccc(C)cc3)nc3ccccc23)cc1 | -
COc1cc2c(cc1OC)CN(C(=O)c1cn[nH]n1)CC2 | -
CC(=O)N1CCC(C(=O)NCc2ccccc2)(N(C(=O)c2ccc(C)cc2)c2ccc(C)cc2C)CC1 | -
Cc1ccccc1CNC(=O)Cn1ncc2c(N3CCC(C)CC3)ncnc21 | -
OC(CN1CCNCC1)Cn1c2ccc(Br)cc2c2cc(Br)ccc21 (centres undefined) | -74
O=C(c1ccco1)N1C[C@H]2CN(c3cncnc3)C(=O)[C@@H]2C1 | -
CC(C)CN1C(=O)CCc2cc(NS(=O)(=O)c3cccc(Cl)c3)ccc21 | -80
Nc1c2ccccc2nc2ccccc12 | -73!
CC(C)n1cnc2c(NCc3ccccc3)nc(NCCCO)nc21 | -
COc1cccc(C2CCN(c3ncnc4c3CCNC4)C2)c1OC (centres undefined) | -72
Cc1nc(N[C@@H](CO)Cc2ccccc2)c2cnn(C)c2n1 | -
C#C[C@]1(O)CCC2C3CCC4=CC(=O)CCC4C3C(=C)CC21CC (some centres undefined) | -
CCc1cc(CN(C)Cc2ccc(S(C)(=O)=O)cc2)on1 | -
O=C(c1cc2cccnc2n(Cc2ccccc2)c1=O)N1CCCc2ccccc21 | -
C=CCN1C(=O)CCC12CCN(Cc1c(C)noc1C)CC2 | -
Cc1nn(CC(=O)N2CCN(C(C)C)CC2)c(=O)c2nc(-c3ccccc3)sc12 | -
CCOc1ccccc1-c1nc(CN(c2ccccc2)S(=O)(=O)c2ccccc2)c(C)o1 | -
Cc1cc(C(=O)c2ccc(C(C)(C)C)cc2)c(N)s1 | -
c1ccc(CNc2cc(-c3nccc4occc34)c3cc[nH]c3n2)nc1 | -
CC(C)C(=O)N1CCC2(CC1)Nc1ccc(Cl)cc1-n1cccc12 | -
COC(=O)Nc1nc2ccc(C(=O)c3ccccc3C(=O)OC(C)C)cc2[nH]1 | -100.7
CCC(NC1CCN(S(C)(=O)=O)CC1)c1cccs1 (centres undefined) | -
COc1ccc(C2(C(=O)N3CCC(n4nc(-c5ccsc5)ccc4=O)CC3)CC2)cc1 | -95.1
CCOc1ccc(C(=O)NCCc2sc(-c3ccc(C)cc3)nc2C)cc1 | -
Cc1noc(C)c1NC(=O)N1CC[C@@](C)(O)[C@@H](CC(C)C)C1 | -
CCCS(=O)(=O)Nc1ccc(F)c(C(=O)c2c[nH]c3ncc(Cl)cc23)c1F | -
CCOCC12CCCOC1CCN(C(=O)c1ccncc1)C2 (centres undefined) | -

Assay outcomes: PubChem, Broad Institute
